# PubChem BioAssay (NCI)
# This is part of a sample that, as a whole, favours compounds with a hit. Of some 79,000 tested, about 15% had one in any assay. Values without a mark were called inactive. Calls of active or inactive are those of the source. Cut-off read from the data, not from the text of the source: active = growth inhibition above about 70%; inactive = the rest.
# Legend:
# [1] = NCI Yeast Anticancer Drug Screen. Data for the rad50 strain (AID 155);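 note: 0% = growth of vehicle-only cultures of the same strain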; conditions: S. cerevisiae rad50 strain growth inhibition; at 50.0 µM; stronger effect = higher value
# Method in brief: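 Genetically altered yeast (DNA repair pathway); compound treatment; growth inhibition vs vehicle ctrl.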
# [2] = NCI Yeast Anticancer Drug Screen. Data for the mec2-1 strain (AID 157); conditions: S. cerevisiae mec2-1 strain, at 50.0 µM, stronger effect = higher value
# Method in brief: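 Compounds were applied to mec2-1 yeast cells. Their growth was then compared with that of vehicle-treated cultures to give growth inhibition.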
# [3] = NCI Yeast Anticancer Drug Screen. Data for the sgs1 mgt1 strain (AID 161);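 note: 0% = growth of cultures given vehicle only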; conditions: S. cerevisiae sgs1 mgt1 strain, at 50.0 µM, stronger effect = higher value
# Method in brief: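 This yeast growth screen uses a strain with defined DNA-repair lesions; compound-treated growth is compared with vehicle-treated growth.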
# [4] = NCI Yeast Anticancer Drug Screen. Data for the cln2 rad14 strain (AID 165);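 note: 0% = growth equal to vehicle treated cultures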; conditions: S. cerevisiae cln2 rad14 strain, at 50.0 µM, stronger effect = higher value
# Method in brief: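 Strain: cln2 rad14 yeast, altered in cell cycle control and DNA damage repair. Read-out: growth inhibition vs vehicle.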
# [5] = NCI Yeast Anticancer Drug Screen. Data for the bub3 strain (AID 167); conditions: S. cerevisiae bub3 mutant strain, at 50.0 µM, stronger effect = higher value
# Method in brief: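 Yeast carrying a defined mutation is treated with each compound, and growth is compared with that of vehicle-exposed cells to give inhibition.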
# [6] = NCI Yeast Anticancer Drug Screen. Data for the mlh1 rad18 strain (AID 175); conditions: S. cerevisiae mlh1 rad18 strain growth inhibition; at 50.0 µM; stronger effect = higher value
# Method in brief: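 A repair-deficient yeast strain is exposed to test compound, and growth is scored relative to vehicle-treated controls.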
SMILES,growth inhibition [1],growth inhibition [2],growth inhibition [3],growth inhibition [4],growth inhibition [5],growth inhibition [6]
O=C(NC1CCCCC1)Oc1ccc(Cl)cc1Cl,4.8%,23.9%,28.2%,-8.45%,35.6%,31.9%
CCOC(=O)c1c[nH]c2c(C(F)(F)F)cccc2c1=O,15.6%,-9.1%,1.55%,8.75%,24.6%,14.6%
CCCNC(=S)/N=C\c1c(O)c2ccccc2oc1=O,-38.8%,-56.8%,-35%,-0.45%,-0.2%,-5.4%
CCOC(=O)c1c[nH]c2ccccc2c1=O,1.65%,-8.95%,-0.35%,-16%,-7.9%,2.2%
CC(C)(C)c1cc(C#N)cc(Br)c1O,98.6% (active),98.7% (active),99.3% (active),97.2% (active),97.7% (active),98.7% (active)
N#CCCN(C(=O)COc1ccc(Cl)cc1Cl)C1CCCCC1,85% (active),87.7% (active),73% (active),87.2% (active),89.3% (active),95% (active)
COc1ccc(C2S/C(=C\c3ccccc3)C(=O)N2NC(=O)Cc2ccccc2)cc1 (stereo unspecified),-12.8%,-54.2%,-7.5%,-69.7%,-18.6%,-12%
COc1ccc(C(CC(=O)O)c2ccc(OC)cc2OC)cc1 (stereo unspecified),-0.3%,0.8%,11.8%,-24.5%,0.85%,6.95%
c1ccc2oc(N3CCN(c4nc5ccccc5o4)CC3)nc2c1,4.45%,-0.2%,-9.1%,5.85%,12%,-12.2%
CCCCN=C1NC(N)=NC(C)(C)N1,-0.1%,-0.35%,-0.75%,-37.5%,-13.3%,-18.9%
Cc1c(CO)[n+](=O)c2ccccc2n1[O-],30.4%,12.6%,0.45%,-22.6%,3.4%,21.7%
CCOC(=O)C1=C(NC(=O)C(c2ccccc2)c2ccccc2)OCC1,4.7%,4.75%,5.05%,-48.5%,-13.3%,7.85%
O=C1c2cc(O)c(O)cc2O[C@H](c2ccc(O)c(O)c2)[C@H]1O,2.15%,-35.1%,11.8%,16.2%,-8.7%,-46.7%
Cn1ncc2c(=S)[nH]c(=S)[nH]c21,19.4%,-9.25%,2.5%,7.85%,2.3%,1.85%
CCNCC(=O)Nc1ccc(C(=O)OC)cc1,-8%,-29.4%,-9.9%,-20%,1.45%,-28.9%
NC(=O)C(=O)c1cc(Cl)c(Cl)c(Cl)c1Cl,-12.3%,-13.5%,12.4%,-9%,-5.15%,-4.15%
O=C(/C(=C\c1ccc(Cl)cc1)c1ccccc1)c1ccccc1,-38%,-29.5%,4.9%,5.95%,-23.4%,-16.1%
CN(C)C(=S)Nc1ccc(S(=O)(=O)N2CCCCC2)cc1,-7.9%,-28.4%,-2.7%,1.15%,-16.4%,-7.85%

SMILES,growth inhibition [1],growth inhibition [2],growth inhibition [3],growth inhibition [4],growth inhibition [5],growth inhibition [6]
CCCCCCCCCCCCCCCCCCN=C=O,-23.6%,-45.8%,-17.8%,-10.8%,-31.8%,-39%
O=C(NC(COC(=O)c1ccccc1)COC(=O)c1ccccc1)c1ccccc1,29.5%,7.85%,12.8%,12.8%,-1.1%,9.95%
CCc1cc2c(oc3c4ccccc4ccc23)c(=O)[nH]1,-8.95%,-12.6%,-15.7%,-14.3%,-25.4%,-7.55%
COc1c(C)cc2c(C(C)C)c(O)c(O)c(C=O)c2c1O,86.1% (active),88.2% (active),80.5% (active),79% (active),80.8% (active),76.3% (active)
CCOC(=O)c1oc2ccc([N+](=O)[O-])c3c2c1CCC3,1.8%,-1.95%,-7%,-2.35%,-64%,-8.05%
FC(F)(F)C(F)(F)c1nc(C(F)(F)C(F)(F)C(F)(F)c2noc(C(F)(F)C(F)(F)F)n2)no1,8.5%,16.9%,15%,-31.3%,-3%,-6.3%
NC(CCSCC(F)F)C(=O)O (stereo unspecified),19.4%,8.9%,3.95%,6.95%,-22%,25.4%
CCCCCSC,21%,-12.1%,11.2%,10.1%,7.9%,28.6%
CCCC1OCCO1,-15.3%,-0.95%,-6.85%,-4.5%,5.15%,-3.9%
CC1(C)C=CC=C(C(=O)O)C=C1,-23.1%,-24%,-34.2%,-21.4%,-13.7%,-14.7%
CSc1nc2ncnc(N(C)C)c2[nH]1,1.1%,-11.8%,-8.5%,2.45%,-7.4%,-16.5%
Cc1cc(Cl)c(Cl)cc1N,-11.6%,-7.2%,5.6%,-9.65%,12.1%,12.4%
O=c1[nH]c2cc(Cl)ccc2nc1/C=C(\O)c1ccccc1O,3.35%,-13.3%,-11.2%,-8.4%,-28.3%,-0.8%
CCCC1(CCC)CNC(=O)NC1,0.45%,-3.9%,-5.1%,-11.1%,1.5%,-10.8%
O=[N+]([O-])c1ccc(N/N=C/C(Br)(Br)Br)c([N+](=O)[O-])c1,-5.85%,-0.65%,-21.2%,-11.9%,-14.4%,-27.9%
NS(=O)(=O)c1ccc2cc(S(N)(=O)=O)ccc2c1,19.1%,13.5%,22.4%,15.5%,23.1%,25.8%
N#Cc1ccccc1NC(=O)C(=O)C(C(=O)c1ccccc1-c1ccccc1)C1OC(=O)c2ccccc21 (stereo unspecified),24.4%,5.25%,11.7%,-43%,2.25%,0.95%
CC(C)(C)CC(C)(C)N,-2.65%,-4.8%,-16.9%,-41.5%,-2.35%,20.6%
